# Source: PubChem BioAssay
# Compounds with a hit are over-represented: about 12% of the library has one in this group of screens.
# G9a block – blocks human histone lysine methyltransferase G9a; Q96KQ7; G9a H3K9 monomethylation, AlphaScreen, 2 h; Potency, µM (titrated, usually from 102 µM), without a hit: top-dose activity, negative = inhibition, usual class: inhibitors; 8.8% of 350,000 active; also: potency is read from the fitted curve at half-maximal effect; % is scaled to controls: 0 for no effect and ±100 for the full control effect; nearly all actives have a fitted effect of over 75% in size
#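 Signal arises when biotinylated H3K9 peptide, once monomethylated, bridges streptavidin donor and antibody-captured acceptor beads. Enzyme at 20 nM was preincubated 15 min with test compounds; peptide 500 nM and SAM 20 uM then reacted for 2 h.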
# JMJD2A Tudor – inhibitors of human JMJD2A Tudor domain; AlphaScreen JMJD2A-Tudor / H3K4me3 peptide binding; Potency, µM (doses to about 114 µM), for inactives: at the highest dose activity change, negative = inhibition, hits mostly inhibitors; 4.4% of 390,000 active; also: potency is read from the fitted curve at half-maximal effect; % is scaled to controls: 0 for no effect and ±100 for the full control effect; nearly all actives have a fitted effect of over 50% in size
# HP1b binding inh – inhibitors of HP1-beta chromodomain binding to methylated histone tails. AlphaScreen HP1-beta / biotin-H3K9me3 peptide binding. Potency, µM (doses to about 114 µM), without a hit: top-dose activity change, negative = inhibition, actives largely listed as inhibitors. 0.56% of 390,000 active. P83916. AID 540317; also: potency is read from the fitted curve at half-maximal effect; nearly all actives have a fitted effect of over 70% in size
#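 Compound inhibition of the preformed complex between 50 nM HP1-beta and 50 nM biotinylated H3K9me3 peptide was read by AlphaScreen. Buffer was PBS pH 7.4 with 0.01% Tween-20. Incubations ran 30 min at room temperature, with 10 ug/mL donor/acceptor beads.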
# PI5P4K alpha inh – inhibitors of human PI5P4K alpha. max response, %. 1.2% of 330,000 active. PI5P4Kalpha enzyme, ADP-Glo luminescence, 60 min; stronger effect = lower value. P48426. AID 652105; active = max response of -50% or lower; inconclusive = between -30% and -50%; inactive = -30% or higher; also: value at the top dose of about 77 µM; % is scaled to controls: 0 for no effect and ±100 for the full control effect
#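 Compounds were pin-transferred onto PI5P4Kalpha and substrate in HEPES pH 7.4 buffer with EGTA, CHAPS and 5% DMSO. ATP (5 microM final) started the reaction, which ran 60 minutes at room temperature before ADP-Glo detection.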
# PLK1 PBD block – blocks phosphopeptide binding to human PLK1 polo-box domain; P53350; Plk1 PBD binding of FITC phosphopeptide, fluorescence polarization; Potency, µM, for the others: max response, negative = inhibition, most hits filed as inhibitors; 2.8% of 360,000 active; AID 720504; also: potency is read from the fitted curve at half-maximal effect; series mostly up to about 57 µM; % is scaled to controls: 0 for no effect and ±100 for the full control effect; nearly all actives have a fitted effect of over 65% in size
# BAZ2B inh – inhibitors of human BAZ2B bromodomain. Potency, µM (titrated, usually from 114 µM), for inactives: top-dose activity change, negative = inhibition, actives largely listed as inhibitors. 4.4% of 360,000 active. AlphaScreen BAZ2B-H3K14Ac peptide displacement. Q9UIF8; also: potency is read from the fitted curve at half-maximal effect; % is scaled to controls: 0 for no effect and ±100 for the full control effect; nearly all actives have a fitted effect of over 60% in size
#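 Compounds, titrated to a top concentration of 110 uM, were incubated 30 min at room temperature with preformed BAZ2B/acetyl-K14 H3 peptide complex (50 nM each). Proximity signal was measured by AlphaScreen after 20 min with beads.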
# The depositor's hits bear a star; ? = inconclusive; . = not tested or not shown; ! = not confirmed by another sample; [ ] = dose if it differs, or a comment. Unless noted, calls follow the shape of the dose curve; as a rule, active = well fitted curve in the direction sought with a large enough effect; inconclusive = small, poorly fitted or top-dose-only effect, or another doubt; inactive = no such curve, though single readings can be large; an effect the other way counts as inactive or inconclusive.
SMILES,G9a block,JMJD2A Tudor,HP1b binding inh,PI5P4K alpha inh,PLK1 PBD block,BAZ2B inh
Oc1c(Br)cc(Br)cc1/C=N/NC(=S)N[C@H]1CC2C=CC1C2 (stereo partly drawn),.,40µM*,0%,-89*,?,17%
Cc1ccc(C)c(N2CCN(C(=O)C(CC(C)C)NS(=O)(=O)c3ccc4nc(C)sc4c3)CC2)c1 (stereo not drawn),-2%[59 µM],-25%,48%,.,.,3%
Cc1ccc(NC(=S)N/C(=N/S(=O)(=O)c2ccccc2)c2ccccc2)cc1,13µM*,-30%,-24%,1,24µM*,-31%
CCc1ccc(C(=O)c2cn(CC(=O)Nc3ccc4c(c3)OCCO4)c3ccc(CC)cc3c2=O)cc1,-1%[59 µM],2%,43%,.,.,79µM*
COc1ccc(N2CC(C(=O)Nc3nnc(SCC(=O)NCc4ccco4)s3)CC2=O)cc1 (stereo not drawn),45µM*,?,-5%,?,?,50µM*
C(=C\c1ccccc1)/C=N/n1cnnc1,21%[59 µM],-19%,20%,-6,1%,.
O=C(Nc1ccc2c(c1)OCO2)c1cccc2c1C(=O)N(Cc1cccnc1)C2,-6%[12.7 µM],?,7%,-15,-5%,50µM*
CCOC(=O)c1oc2ccc(OC)cc2c1NC(=O)CN1CCN(C)CC1,-28%,-1%,20%,.,-4%,-2%
COC(=O)c1sccc1NC(=O)CN1CCN(c2ccc(F)cc2)CC1,45µM*,?,-14%,14,-5%,?
CCOc1ccc(-n2cc(-c3ccccc3)c3c(N4CCC(C)CC4)ncnc32)cc1,1%[59 µM],-31%,14%,.,.,?
Cc1ccc(C)c(N2CCN(C(=O)c3cc4c(=O)n(Cc5cccs5)ccc4nc3C)CC2)c1,-16%[59 µM],?,3%,.,.,-31%
COc1ccc(/C=C/C(=O)N(CCC(N)=O)c2ccccc2)cc1S(=O)(=O)N1CCOCC1,50µM*,6%,53%,0,5%,-2%
Nc1ccc(-c2nc3nc(N)nc(N)c3nc2-c2ccc(N)cc2)cc1,-28%,-16%,8%,-51*,-13%,-15%
Cc1ccccc1CNC(=O)c1cc2cc(S(=O)(=O)N3CCCCC3)ccc2n1C,7%[59 µM],-27%,14%[57 µM],.,.,1%
COc1cccc(C(O)c2ncc(-c3cccc4ccccc34)[nH]2)c1 (stereo not drawn),.,.,.,2,-12%,.
CCOC(=O)c1c(NC(N)=O)sc(C)c1C,2%[59 µM],-13%,43%,-4,-1%,-10%
O=C(Nc1ccncc1)Nc1cccc(F)c1,29%,-11%,29%,-1,-5%,-8%
CCCn1c(SCC(=O)N2CCCC(C)C2)nnc1-c1cccnc1 (stereo not drawn),.,?,-22%,-6,30µM*,-4%
C#CCOCCOCCOCCNc1nc(N2CCN(C(=O)CCCCCCCCCCNC(=O)Cn3cc(CCCCCN)nn3)CC2)nc(N2CCN(C(=O)CCCCCCCCCCNC(=O)Cn3cc(C[C@@H](C)O)nn3)CC2)n1,13%[2.33 µM],25µM*,-27%,-65*,33%,79µM*
COc1ccc(-c2csc(NC(=O)c3ccccc3NS(=O)(=O)c3ccc(C)cc3)n2)cc1,?,?,?,0,?,35µM*
O=C1NC(=O)C(=Cc2ccc(Cl)c(Cl)c2)S1,.,-10%,23%,-26,-18%,.
CCOC(=O)c1ccc(NC(=O)Nc2c[nH]c(=O)[nH]c2=O)cc1,-24%[59 µM],-19%,58%,.,.,-7%
COc1cccc(-n2cc(C(=O)Nc3cccc(C(F)(F)F)c3)c3ccccc3c2=O)c1,?,-31%,25%,.,.,?
NC(CSCC(=O)O)C(=O)O (stereo not drawn),-25%[59 µM],.,.,.,.,.
COc1ccc(CNS(=O)(=O)c2ccc(OC)cc2)cc1,13%[12.7 µM],8%,21%,3,-4%,11%
SMILES,G9a block,JMJD2A Tudor,HP1b binding inh,PI5P4K alpha inh,PLK1 PBD block,BAZ2B inh
O=C(Nc1c(C(=O)N2CCN(c3ccccc3)CC2)oc2ccccc12)c1ccccc1F,?,-21%,-15%,.,.,-18%
CCC(c1nnnn1CCc1ccccc1)N1CCN(c2ccc(OC)cc2)CC1 (stereo not drawn),11µM*,-33%,-5%,-1,-1%,?
Cc1ccc(Cl)cc1Nc1nn2c(=O)c3ccc(C(=O)NC(C)c4ccccc4)cc3nc2s1 (stereo not drawn),-6%[59 µM],10%,10%,.,.,-9%
Cc1ccc(-c2noc(CN(C3CCCCC3)S(=O)(=O)c3ccc(F)cc3)n2)cc1,26%[59 µM],10%,43%,.,.,14%
CC(=O)N1CCC2(CC1)CCN(c1cccc(-c3ccccc3)c1)CC2,-5%[12.7 µM],.,.,.,.,.
CCCCN(C(=O)CCCSc1nc2ccccc2[nH]1)c1c(N)n(Cc2ccccc2)c(=O)[nH]c1=O,10µM*,-2%,16%,2,0%,-9%
COc1cccc(NC(=O)c2oc3ccc(S(=O)(=O)N4CCOCC4)cc3c2C)c1,-41%,-14%,15%,-7,-3%,5%
CN(C)CCCN1c2ccccc2Sc2ccccc21,45µM*!,-14%,24%,14,-8%,?
COCCN(C(=O)COC(=O)COc1ccc(Cl)c(C)c1)c1c(N)n(Cc2ccccc2)c(=O)[nH]c1=O,40µM*,-20%,17%,0,-10%,-3%
CCC(C(=O)NC1CCCCCC1)n1nc(C)c2c(C)n(-c3ccccc3)nc2c1=O (stereo not drawn),77%,?,4%,0,30µM*,-22%
CC(=O)N1CCc2cc(S(=O)(=O)NC(Cc3ccccc3)C(=O)Nc3ccc(C)cc3C)ccc21 (stereo not drawn),-13%[59 µM],-21%,14%,.,.,.
CN(C(=S)Nc1cccnc1)c1ccc(O)cc1,1.6µM*,?,?,-9,-7%,-10%
Cc1cc(-c2[nH]nc3c2C(c2ccsc2)C(C#N)=C(N)O3)c(C)s1 (stereo not drawn),-4%[12.7 µM],-25%,9%,-52*,-28%,3%
COc1ccc(-n2c(SCC(=O)Nc3ccccc3C)nc(O)c(Cc3ccccc3)c2=O)cc1,6%[0.501 µM],-14%,36%,-14,-7%,-38%
CCOC(=O)c1sc(N2N=C(C)/C(=C\c3ccc(OCC(=O)OC)cc3)C2=O)nc1C,-2%,-9%,34%,-5,13µM*,7%
CCCCCC(=O)NC(=S)Nc1ccc(N2CCOCC2)cc1,3.5µM*,-20%,0%,5,-24%,?
Nc1c(C(=O)Nc2cccc(C(=O)O)c2)sc2nc3c(cc12)CCCC3,45µM*,-23%,35%,-3,-4%,-4%
CCOc1ccc(NC(=S)N(CCCN2CCCC2)Cc2cccn2Cc2ccc(Cl)cc2)cc1,40µM*,?,5%,-5,3%,?
C=CCn1c(SCCCc2ccccc2)nc2c1c(=O)[nH]c(=O)n2C,45µM*,-5%,11%,1,-12%,-4%
COc1cc(NC(=O)c2ccnc(N)c2)cc(C(=O)Nc2cccc(C(F)(F)F)c2)c1,-11%[12.7 µM],?,-8%,1,4%,50µM*
COC(=O)CCC(=O)OC1(C)C(=O)C2=CN(CCCCO)C(c3ccc(OC)cc3)=CC2=C(Br)C1=O (stereo not drawn),35µM*,.,.,.,.,?
